Cycloheximide cs – affects cycloheximide protein synthesis inhibition readout, counter-screen; cell reporter, cycloheximide protein synthesis inhibition counterscreen; max response, %; 300,000 tested, 12% active; AID 2314; in the data active = max response mostly above about 13%, no sharp cut-off; inactive = mostly below about 14%; also: read at 38.3 µM for the half of the compounds with a filed dose; 0% is about no effect
Shiga inhibitor – inhibitors of Shiga toxin in Vero cells | Vero cells, Shiga toxin protein synthesis inhibition reporter | inhibition, % at 38.7 µM | 290,000 tested, 9.2% active; in the data active = inhibition mostly above about 28%, no sharp cut-off; inactive = mostly below about 43%; also: 0% is about no effect
Pf growth 48h – P. falciparum growth inhibition at 48 hours (one generation); Potency, µM (top dose mostly 28.7 µM), for the others: top-dose activity change, negative = inhibition, most hits filed as inhibitors; P. falciparum luciferase growth in erythrocytes, 48 h; 310,000 tested, 5.9% active; active = well fitted inhibition curve with a large enough effect; inconclusive = small, poorly fitted or top-dose-only effect, or another doubt; inactive = no such curve, though single readings can be large or run the other way; also: potency is read from the fitted curve at half-maximal effect; % is scaled to controls: 0 for no effect and ±100 for the full control effect
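Luminescence readout; reporter = integrated firefly luciferase in P. falciparum. RBC culture at 2% hematocrit, 0.1% parasitemia final, 37 C/5% CO2; decreased signal taken as growth inhibition.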
SARS PLpro yeast – inhibitors of SARS-CoV papain-like protease in yeast | S. cerevisiae expressing SARS-CoV PLpro, growth rescue | 330,000 tested, 0.19% active | AID 485353 | Potency, µM (titrated, usually from 32.9 µM), inactives show at the highest dose activity, positive = growth rescue, hits mostly activators; also: potency is read from the fitted curve at half-maximal effect; 0% is about no effect; nearly all actives have a fitted effect of over 55% in size
NS1 inh – inhibitors of influenza NS1 protein function. AID 2326. Potency, µM (series often up to 46.1 µM), for inactives: at the top dose activity, positive = more growth. 270,000 tested, 0.4% active; also: potency is read from the fitted curve at half-maximal effect; actives are rising curves; nearly all actives have a fitted effect of over 50% in size
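OD600 was taken as the measure of yeast growth restored by compound in an NS1-expressing S. cerevisiae strain. Cells had been washed out of glucose medium and diluted 1:100 into galactose -URA medium, pH 6.0.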
Pf growth 96h – inhibits malaria parasite growth, 96 h; P. falciparum luciferase reporter growth, 96 h; Potency, µM (doses to about 28.7 µM), without a hit: at the top dose activity change, negative = inhibition, actives largely listed as inhibitors; 320,000 tested, 6.9% active; AID 504834; active = well fitted inhibition curve with a large enough effect; inconclusive = small, poorly fitted or top-dose-only effect, or another doubt; inactive = no such curve, though single readings can be large or run the other way; also: potency is read from the fitted curve at half-maximal effect; % is scaled to controls: 0 for no effect and ±100 for the full control effect
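Parasite growth measured via integrated firefly luciferase reporter in P. falciparum. Infected erythrocytes at 2% hematocrit, 0.05% parasitemia final were treated 96 hours at 37 C under 5% CO2, and luminescence was read.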
Starred values were filed as active, the others as inactive; ? = inconclusive; . = no result shown. Sampled rows, rich in hits. Any-hit rate of the full collection: about 21%. Unless noted, calls follow the shape of the full dose curve.

SMILES	Cycloheximide cs	Shiga inhibitor	Pf growth 48h	SARS PLpro yeast	NS1 inh	Pf growth 96h
c1ccc2c(c1)Oc1cccc3cccc-2c13	12*	25*	34%	0%	-4%	-3%
Cc1[nH]c(=O)c(C#N)c(C)c1CCC(=O)NCc1cccc(C(F)(F)F)c1	-5	5	0%	-3%	10%	52%
O=C(Cn1nnc(-c2ccc(N3CCOCC3)cc2)n1)N1CCOCC1	34*	34*	129%	0%	1%	268%
CC(C)(C)[C@H]1COC(=O)[C@H](NC(=O)OCC2c3ccccc3-c3ccccc32)C/C=C\C[C@@H](CC(=O)N(CCO)Cc2ccccc2)C(=O)N1	.	.	.	-2%	.	.
COc1cc([C@H]2c3[nH]c4ccccc4c3C[C@H]3C(=O)N4[C@@H](c5cc(OC)c(OC)c(OC)c5)c5[nH]c6ccccc6c5C[C@H]4C(=O)N23)cc(OC)c1OC	-4	-13	0.41µM*	5%	9%	0.47µM*
COc1ccccc1C(=O)N/C(=C/c1ccc(Br)cc1)C(=O)NCC(=O)O	-3	-22	2%	7%	9%	?
CC(=O)c1cccc(NC(=O)CN2CCc3cc4c(cc3C2C)OCCCO4)c1 (stereo not drawn)	-2	11	?	-2%	-15%	?
COc1ccc(S(=O)(=O)N2CCCCC2)cc1NC(=O)CSc1ncccn1	.	.	?	5%	.	12µM*
O=C(CCc1nnc(Cc2ccc3c(c2)OCO3)o1)NC(c1ccccn1)C(F)(F)F (stereo not drawn)	-2	28	?	-1%	-1%	?
COc1ccc(C(=O)Nn2c(CCC(=O)O)ccc2-c2ccc(C)cc2)cc1OC	7	-15	-14%	1%	1%	20%
O=C(O)c1cc(NN=C2c3ccccc3-c3ccccc32)ccc1Cl	8	20	24%	-6%	-55%	7%
COc1ccc(C)cc1NC(=O)CN1CCN(c2ccccc2F)CC1	1	-17	13µM*	-9%	-42%	0%
C=CCSc1nc(NC)c2sccc2n1	24	-5	?	-31%	-164%	?
CCOc1ccc(S(=O)(=O)NCC(=O)NC2CCCCC2)cc1	.	.	-25%	1%	.	?
O=C(CSc1ccc(Cl)cc1)Nc1ccc(N2CCN(C(=O)c3ccco3)CC2)cc1	-2	-5	12µM*	0%	18%	.
CCOC(=O)C1CCN(C(c2cc3ccc(C)cc3[nH]c2=O)c2nnnn2C2CCCCC2)CC1 (stereo not drawn)	-1	-1	1µM*	9%	-47%	.
CC(C)(C)NC(=O)C1CCC(CNc2c(N3CCCCC3)c(=O)c2=O)CC1 (stereo not drawn)	-2	-7	-5%	0%	-2%	-8%
O=C(Nc1ccccc1N1CCOCC1)c1ccc(N2CCOCC2)c([N+](=O)[O-])c1	1	15	?	1%	.	?
CCCN(Cc1nnc(-c2ccccc2Cl)o1)C(=O)c1cccc(S(=O)(=O)N2CCOCC2)c1	7	6	?	-2%	4%	?
CCC(=O)c1ccc2ncccc2c1	21*	44*	15%	8%	10%	61%
CCOC(=O)c1sc(=NC(=O)c2ccc(C)c(C)c2)n(C)c1C	63*	67*	83%	0%	.	20%
O=C1CCC(C(=O)Nc2ccc(Cl)cc2)N1 (stereo not drawn)	-1	-22	2%	1%	6%	5.2µM*
O=S(=O)(Nc1ccc(N2CCCCC2)cc1)c1ccc(F)cc1	13*	51*	-8%	-2%	-8%	?
CCOc1ccccc1NC(=O)CN1C(=O)C(C)SC(C)C1=O (stereo not drawn)	-1	-7	?	-3%	.	?
CCOC(=O)N1CCN(C(=O)c2ccc3nc(N4CCC(C)CC4)sc3c2)CC1	24*	42*	?	4%	-8%	163%
SMILES	Cycloheximide cs	Shiga inhibitor	Pf growth 48h	SARS PLpro yeast	NS1 inh	Pf growth 96h
Nc1ccc(-c2nc3ccccc3[nH]2)cc1	33*	102*	114%	0%	-13%	117%
COc1cccc(C(=O)Nc2ccc(NC(C)=O)cc2)c1	28*	62	.	3%	6%	58%
COC(=O)[C@@]1(Cc2ccc(OC)cc2)[C@@H]2C(=CC(=O)[C@H]2CC(=O)C(=O)N2CCCC2)CN1C(=O)c1ccccc1	-4	-17	10µM*	-5%	-16%	?
O=C(CCc1nc2ccccc2c(=O)[nH]1)N1CCCc2ccccc21	.	.	-36%	10%	.	?
COc1cc(OC)cc(-c2cc3nc(C)c(CCC(=O)NC(C)CCc4ccco4)c(C)n3n2)c1 (stereo not drawn)	-1	8	9.3µM*	2%	-11%	10%
COC(=O)[C@H](CCSC)NC(=O)c1cc2c(cn1)[nH]c1ccccc12	-3	-4	?	-1%	0%	-16%
O=C(O)C1(C(=O)O)CCC1.[NH2-].[NH2-].[Pt+2]	-4	-10	-8%	.	.	-8%
CNC(=S)N/N=C(\C)c1ccc(C(C)(C)C)cc1	24*	30*	-9%	19%	-3%	?
Cc1ccccc1NC(=O)c1ccc(NC(=O)c2ccco2)cc1	27*	39	27%	-14%	-1%	.

Source: PubChem BioAssay
